From PubChem BioAssay (Tox21)
Inconclusive results are not listed. A call without a number means that no potency is given here. Calls of active or inactive are those of the source. Calls follow the shape of the dose curve; as a rule, active = well fitted inhibition curve with a large enough effect in the repeat runs; inconclusive = weak or mixed curves; inactive = no such curve, though single readings can be large or run the other way.

Each compound was assayed against Cytochrome P450 3A4 (Homo sapiens) (UniProt P08684) (assay: Cytochrome P450 Family 3 Subfamily A Member 4 (CYP3A4) small molecule antagonists: luciferase reporter qHTS assay (AID 1671201; also: nearly all actives have a fitted effect of over 50% in size)). Conditions: P450-Glo CYP3A4 enzyme, luciferin luminescence, 1 h; series mostly up to 115 µM.
Chain of Cytochrome P450 3A4 (Homo sapiens) (P08684 whole entry, looked up): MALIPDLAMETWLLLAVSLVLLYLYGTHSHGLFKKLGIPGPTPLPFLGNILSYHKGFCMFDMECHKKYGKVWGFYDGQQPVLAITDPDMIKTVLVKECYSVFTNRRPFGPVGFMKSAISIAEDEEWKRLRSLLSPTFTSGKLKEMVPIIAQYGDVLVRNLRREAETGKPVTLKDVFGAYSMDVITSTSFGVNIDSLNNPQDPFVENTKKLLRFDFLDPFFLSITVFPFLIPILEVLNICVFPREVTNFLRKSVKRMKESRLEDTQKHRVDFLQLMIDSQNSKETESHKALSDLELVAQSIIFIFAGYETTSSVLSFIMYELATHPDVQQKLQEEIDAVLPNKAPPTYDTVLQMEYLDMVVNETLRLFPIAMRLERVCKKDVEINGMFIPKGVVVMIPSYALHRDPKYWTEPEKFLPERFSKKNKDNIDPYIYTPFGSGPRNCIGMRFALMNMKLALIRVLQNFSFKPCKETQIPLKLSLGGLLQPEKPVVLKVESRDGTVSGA
How it was run: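 Inhibition of CYP3A4 is measured as loss of light: the enzyme converts a proluciferin substrate to luciferin, detected luminescently. Reaction ran 1 h at room temperature with NADPH regeneration after a 10 min compound preincubation.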
Potency is read from the fitted curve at half-maximal effect.

Row | Structure (SMILES) | Potency | activity change, negative = inhibition
1 | CC(C)COC(=O)c1ccccc1O | inactive | –
2 | CCCCCCC(=O)OCC | inactive | –
3 | C=CC(=O)OCCCCCC | inactive | –
4 | CCCCCCC(CCCCCCCCCCC(=O)OCC(COC(C)=O)OC(C)=O)OC(C)=O (stereo not drawn) | inactive | –
5 | C[N+](C)(C)CC[N+]1(C)Cc2c(Cl)c(Cl)c(Cl)c(Cl)c2C1 | inactive | –
6 | NC1CCN(c2cccc(Cl)n2)CC1 | inactive | –
7 | C(=C(c1ccccc1)c1ccccc1)c1ccccc1 | inactive | –
8 | NC(=S)Nc1cccc2ccccc12 | – | 1.29% [at 10.5 µM] (inactive)
9 | NCCN1CCNC1=O | inactive | –
10 | COC(=O)CCCC(=O)O | inactive | –
11 | C=C(C)C(=O)NCCCN(C)C | inactive | –
12 | CC(C)(C)C(=O)/C=C/c1ccc(Cl)cc1 | inactive | –
13 | CC(C)CCCC(C)CCCC(C)CCCCC(C)CCCC(C)CCCC(C)C (stereo not drawn) | inactive | –
14 | N#CCN(CC#N)CCN(CC#N)CC#N | inactive | –
15 | FC(F)(F)C(F)(F)C(F)(F)C(F)(F)C(F)(F)C(F)(F)C(F)(F)C(F)(F)C(F)(F)C(F)(F)F | – | -3.38% [at 10.5 µM] (inactive)
16 | C=CCOc1nc(OCC=C)nc(OCC=C)n1 | 12.6 µM (active) | –
17 | OCC(CO)(CO)COCC(CO)(CO)CO | inactive | –

Row | Structure (SMILES) | Potency | activity change, negative = inhibition
18 | O=C1OC(=O)c2cc([N+](=O)[O-])ccc21 | inactive | –
19 | C/C=C1\C(=O)C[C@H]2[C@@H]3CCC4=CC(=O)CC[C@]4(C)[C@H]3CC[C@]12C | inactive | –
20 | OC1OC[C@@H](O)[C@H](O)[C@H]1O (stereo partly drawn) | inactive | –
21 | CN1[C@@H]2CC[C@H]1CC(NC(=O)n1c(=O)[nH]c3ccccc31)C2 (stereo partly drawn) | inactive | –
22 | CCCCCC[C@@H](CCC)C(=O)O | inactive | –
23 | CCCCCCCCCCCCCCC | inactive | –
24 | O=c1[nH]c2ccccc2c(=O)n1CCCl | inactive | –
25 | Cc1cc(C)cc(OCC2CNC(=O)O2)c1 (stereo not drawn) | inactive | –
26 | CSc1ccc(C=O)cc1 | inactive | –
27 | CCCCOCC(C)OCC(C)O (stereo not drawn) | inactive | –
28 | CC(C)=CC(=O)O | inactive | –
29 | CC1CCN(CCCC(=O)c2ccc(F)cc2)CC1 | inactive | –
30 | Oc1cc(O)c2c(c1)O[C@H](c1ccc(O)c(O)c1)[C@H](O)C2 | inactive | –
31 | CC(C)(C)N(CCO)CCO | inactive | –
32 | C#CC(O)CCCCC (stereo not drawn) | inactive | –
33 | CCN(CC)C(=O)c1ccc(O)c(OC)c1 | inactive | –
